# Screens: PubChem BioAssay, several laboratories
# Efflux pump inh: blocks antifungal efflux pumps in multiplex yeast assay | S. cerevisiae Candida pump triplex, Nile Red efflux | inhibition, % at 10 µM | 330,000 compounds, 0.44% hits | AID 485275;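 active = plate passing quality check with inhibition over a set limit, or well fluorescence over plate mean plus 4 SD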;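 note: Nile Red retained in pooled yeast measured as flow cytometry median fluorescence; 0% = buffer negative control and 100% = Enniatin B positive control; higher means more Nile Red kept so more efflux inhibition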
# GC-A act: GC-A (human) enzyme activation; P16066; HEK293 GC-A cells, cGMP TR-FRET, EC30 ANP; 0% at EC30 ANP, 100% saturating ANP; activation, % at 10 µM; 370,000 compounds, 0.14% hits; in the data active = activation above about 40%
# A1 inh: inhibitors of the anti-apoptotic protein A1, read as caspase activation. caspase activation, % (test concentration not listed). 330,000 compounds, 0.066% hits. MEF A1-2A-BIM cells, Caspase-Glo 3/7 luminescence, 3 h; percent of clofoctol response, vehicle zero. AID 2462;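 active = over half of replicate activation scores above 10%, or exactly half above 10 with the replicate mean above 10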
# HSV replic up: HSV replication enhancement. HSV replication augmentation in cells, fold increase. maximum fold increase. 220,000 compounds, 0.005% hits; in the data active = maximum fold increase above about 1.5; tested in PC3 cells
# GC-B act: GC-B (human) receptor activation; P20594; HEK293-GC-B cells, CNP EC30, cGMP TR-FRET; 0% at EC30 CNP, 100% saturating CNP; activation, % at 10 µM; 370,000 compounds, 0.11% hits;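 active = activation at 10 µM reaching about 35% in either raw or pattern-adjusted values, limit read from the data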
# TAG inh: triacylglycerol accumulation inhibition; H9c2 cells, Nile Red lipid (TAG) fluorescence; cells loaded with 200 µM oleic acid; inhibition, % at 12.5 µM; 230,000 compounds, 0.66% hits;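 active = pattern-corrected inhibition of lipid staining of at least 50% with the nuclear-stain viability signal not falling by more than 50%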;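 note: 0% = DMSO wells and 100% = triacsin C control wells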
# H9c2 TAG conf: confirmation of triacylglycerol accumulation inhibitors. 990 compounds, 71% hits. inhibition, % at 12.5 µM. shares compounds with TAG inh. AID 651629. H9c2 lipid accumulation, Nile Red fluorescence; cells loaded with 200 µM oleic acid;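 active = mean inhibition across replicates of 40% or more; inactive = mean inhibition below 40%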;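 note: plate controls were DMSO only wells for no effect and Triacsin C treated wells for full effect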
# Numbers without * were called inactive; i = inactive; nt = not tested or not shown. Only some compounds are listed: those with a hit (about 1% of all), similar ones and a draw of the others.
SMILES,Efflux pump inh,GC-A act,A1 inh,HSV replic up,GC-B act,TAG inh,H9c2 TAG conf
COc1cccc(Oc2cn[nH]c2-c2ccc(OC)cc2O)c1,0,0,-1,i,-2,-7,nt
CCN(CC)S(=O)(=O)c1ccc(N2CCOCC2)c(NC(=O)c2[nH]c(C)c(C(C)=O)c2C)c1,0,4,1,nt,8,69*,75*
CN(C)CCCNc1nc2sc3c(c2c(=O)n1CCc1ccccc1)CCCCC3,0,-3,0,i,-10,60*,34
CC(C)C[C@H]1COc2cccc(F)c2S(=O)(=O)N1Cc1cn(CC2CCCCC2)nn1,nt,3,nt,nt,3,nt,nt
CCOC(=O)[C@@]12CCCC3=C1N(CCC3)C(=O)[C@H]2CC(=O)NCc1ccc(OC)c(OC)c1,nt,2,nt,nt,-2,nt,nt
COc1ccc(CN(C)C[C@@H]2OCCCC[C@H](C)Oc3ccc(NC(=O)Nc4ccc(F)cc4)cc3C(=O)N([C@H](C)CO)C[C@H]2C)cc1,nt,0,nt,nt,7,63*,47*
CSc1sc(-c2ccnc(=S)[nH]2)c(-c2ccccc2)c1C#N,0,-5,0,i,6,75*,4
COc1ccc([C@H]2CC(=O)C=C(c3ccc4[nH]ccc4c3)C2)cc1OC,1,1,-1,nt,8,0,nt
COc1ccc(CNC(=O)/C=C/c2ccc(OCCCF)cc2)cc1,0,-2,0,i,2,56*,31
COCCCn1c(C(=O)Nc2ccc3c(c2)OCO3)cc2c(=O)n3cccc(C)c3nc21,nt,3,nt,nt,9,69*,28
Cc1ccc(NC(=S)N(CCCN2CCCC2)Cc2cccn2Cc2ccc(Cl)cc2)cc1Cl,0,-24,4,nt,-12,78*,93*
CCOC(=O)[C@H]1[C@H]2COc3ccc(Br)cc3[C@@H]2N2C(=O)c3cc(Br)ccc3NC(=O)[C@@]12C,nt,-9,0,nt,-19,63*,52*
COc1cc(-c2nc3ccccc3nc2-c2ccc(O)c(OC)c2)ccc1O,0,-9,0,nt,-1,nt,nt
CCCN(CCC)CCNC(=O)c1cc2c(=O)n(CC)c3ccccc3c2s1,0,-4,0,i,-5,52*,68*
Cc1nn(-c2nc3ccccc3[nH]2)c(=O)c2ccccc12,0,2,-9,i,0,3,nt
COCCCn1c(SCC(=O)Nc2nc3ccccc3s2)nnc1-c1ccoc1C,0,nt,0,i,nt,51*,34
CCN1CCN(Cc2ccc(NC(=O)c3cc(NC(=O)c4cncc(-c5cccs5)c4)cc(OC)c3)cc2C(F)(F)F)CC1,0,5,0,nt,6,57*,44*
COc1ccc(Nc2nc(-c3ccccc3)nc3ccccc23)cc1,0,2,0,nt,5,nt,nt
COC(=O)[C@]12C[C@H](CC(=O)NCc3ccc(OC)c(OC)c3)C(=O)N(Cc3ccc(Cl)cc3Cl)C1=C[C@H](C(C)C)O[C@@H]2C1CC1,nt,-3,nt,nt,-1,nt,nt
O=C(Nc1ccncc1)C1CCCN(S(=O)(=O)c2cccc3cccnc23)C1 (centres undefined),0,-12,0,i,-10,60*,41*
CCC(c1ccc(OC)cc1)c1cn(C)c2ccccc12 (centres undefined),nt,-7,nt,nt,-1,nt,nt
C=CCC[C@@H](Cc1ccc(F)cc1)C(=O)OC[C@@H](Cc1c[nH]c2ccccc12)NC(=O)[C@@H](CC=C)CC(=O)N(CCO)Cc1ccccc1,1,-6,0,nt,-3,60*,60*
CC(C)CC(=O)c1c[nH]c(C(=O)NCCCn2ccnc2)c1,0,4,0,i,5,nt,nt
Oc1ccc2[nH]cc(-c3cccs3)c2c1-c1ccccc1,nt,-2,nt,nt,2,nt,nt
c1ccc(-c2nc(N3CCOCC3)cc(N3CCOCC3)n2)cc1,0,-11,0,i,-10,51*,54*
SMILES,Efflux pump inh,GC-A act,A1 inh,HSV replic up,GC-B act,TAG inh,H9c2 TAG conf
O=S1(=O)c2ccccc2-c2c(nnn2Cc2ccccc2)CN1C1CC1,nt,3,nt,nt,-4,nt,nt
COCCNc1nc(-c2ccc(OC)cc2C)c2sc(-c3ccccc3)cc2n1,nt,-6,nt,nt,6,60*,19
O=C1C(Cc2ccccc2)Nc2ncnc(N3CCOCC3)c2N1Cc1ccc(Cl)cc1 (centres undefined),0,0,2,nt,-2,21,nt
COC(=O)c1c(NC(=S)NN2CCN(C)CC2)sc2c1CCC(C)C2 (centres undefined),0,14,1,i,-11,65*,84*
COc1cc(/C=C/CN2CCC(C(=O)NC(c3ccc(F)cc3)c3ccc4ccccc4n3)CC2)ccc1OC(C)=O (centres undefined),nt,-8,nt,nt,-4,54*,54*
Cc1cccc(NC(=O)C2CC(=O)OC23CCCCC3)c1 (centres undefined),0,-2,0,i,1,8,nt
COC(=O)[C@]12C[C@H](CC(=O)NCC34CC5CC(CC(C5)C3)C4)C(=O)N(Cc3ccc(Cl)cc3Cl)C1=C[C@H](C1CCCC1)O[C@@H]2C,nt,1,nt,nt,-5,nt,nt
N#CCC(=O)N/N=C/c1cn(Cc2ccc(Cl)c(Cl)c2)c2ccccc12,0,3,1,i,-2,73*,58*
O=C(c1ccc(COc2ccc(F)cc2)o1)n1cc(Br)cn1,0,31,-2,i,-2,9,nt
C[C@H]1CCCCO[C@H](CN(C)CC2CCCCC2)[C@@H](C)CN([C@@H](C)CO)C(=O)c2cc(NS(=O)(=O)c3ccccc3)ccc2O1,nt,0,nt,nt,-3,57*,58*
O=C(Nc1ccc(Cl)cc1)c1nc[nH]c1C(=O)Nc1ccccc1F,nt,-3,nt,nt,-6,10,nt
O=C(CSc1nnc(-c2ccccn2)n1-c1ccccc1)Nc1ccc(OCc2ccccc2)cc1,nt,1,nt,nt,4,nt,nt
COc1cc2ncnc(NCCCN3CCOCC3)c2cc1OC,0,-2,0,i,3,13,nt
COc1cc(NC(=O)c2nccn2C)cc(C(=O)Nc2cccc(C(F)(F)F)c2)c1,0,2,1,i,-3,107*,26
CCOCCOC(=O)c1[nH]c2c(c1C)C(=O)CC(c1cccs1)C2 (centres undefined),0,2,5.9*,i,-12,53*,50*
Cn1c(SC/C=C/c2ccccc2)nnc1-c1cccnc1,nt,2,nt,nt,-1,nt,nt
C=CC[C@@H](CC(=O)N(CCO)Cc1ccccc1)C(=O)N[C@@H](COC(=O)[C@@H](CC=C)Cc1ccc(F)cc1)Cc1ccccc1,0,-7,1,nt,-7,75*,62*
O=C(CSc1nnc(-c2cccnc2)n1-c1ccc(Cl)cc1)Nc1cccc2ccccc12,nt,-10,nt,nt,-2,nt,nt
